# Source: the supplement of paper PMC13380429
# Columns and labels:
# [1] = tested on: Vero E6 infected with SARS-CoV-2; experiment: morphology score (similarity to uninfected cells); higher = more like uninfected cells; details: 24 h
# [2] = tested on: Vero E6 infected with SARS-CoV-2; experiment: SARS-CoV-2 infection rate relative to infected DMSO; higher = more infection, active = 60 or less; details: 24 h
Structure (SMILES),morphology score [1],SARS-CoV-2 infection rate [2]
CC/C(=C(\c1ccc(O)cc1)c1ccc(OCCN(C)C)cc1)c1ccccc1 [afimoxifene] (10 µM),0.801,27.5% (active)
O=C(CCCN1CCC(O)(c2ccc(Cl)cc2)CC1)c1ccc(F)cc1 [haloperidol] (10 µM),-0.0179,114% (inactive)
O=C(O)c1cc2ccccc2s1 (10 µM),0.0676,88% (inactive)
COC(=O)C1=C(C)NC(C)=C(C(=O)OCC(C)C)C1c1ccccc1[N+](=O)[O-] (stereo not given) [nisoldipine] (0.833333 µM),-0.0369,112% (inactive)
CC(C)(C)C(=O)OCC(=O)[C@H]1CC[C@H]2[C@@H]3CCC4=CC(=O)CC[C@]4(C)[C@H]3CC[C@]12C [desoxycorticosterone-pivalate] (10 µM),0.123,106% (inactive)
COC(=O)C1=C(C)NC(C)=C(C(=O)OC)C1c1ccccc1[N+](=O)[O-] [nifedipine] (10 µM),-0.0637,106% (inactive)
CCCOC(C(=O)OC1CCN(C)CC1)(c1ccccc1)c1ccccc1 [propiverine] (10 µM),0.677,41% (active)
CC[C@H](C)C(=O)O[C@H]1C[C@@H](C)C=C2C=C[C@H](C)[C@H](CC[C@@H]3C[C@@H](O)CC(=O)O3)[C@H]21 [lovastatin] (10 µM),0.0359,110% (inactive)
CN1[C@@H]2C[C@@H](OC(=O)[C@H](CO)c3ccccc3)C[C@H]1[C@@H]1O[C@@H]12 (10 µM),0.141,97.5% (inactive)
Cc1nnsc1C(=O)Nc1ccc(-n2nc(C(F)(F)F)cc2C(F)(F)F)cc1 (10 µM),-0.0783,106% (inactive)
COc1cc2c(cc1OC(C)C)[C@H](c1ccc(Cl)cc1)N(c1ccc(N(C)C[C@H]3CC[C@H](N4CCN(C)C(=O)C4)CC3)cc1)C(=O)C2 (0.833333 µM),0.244,93.5% (inactive)
O=C1NC(=O)[C@@H](c2cn3c4c(cccc24)CCC3)[C@@H]1c1c[nH]c2ccccc12 [tivantinib] (10 µM),-0.141,107% (inactive)
CN1CCN(c2c(F)cc3c(=O)c(C(=O)O)cn4c3c2SCC4)CC1 [rufloxacin] (10 µM),0.0805,103% (inactive)
O=C(/C=C/c1cccnc1)NCCCCC1CCN(C(=O)c2ccccc2)CC1 (0.833333 µM),-0.0966,94% (inactive)
CCC(=O)c1cc(-c2ccc(Cl)cc2)n(-c2ccc(S(N)(=O)=O)cc2)c1C (10 µM),0.104,102% (inactive)
C[C@]12CCC(=O)C=C1C=C[C@@H]1[C@@H]2CC[C@@]2(C)[C@H]1CC[C@@]2(O)CCC(=O)O [potassium-canrenoate] (10 µM),-0.166,114% (inactive)
CS(=O)(=O)N1CCN(Cc2cc3nc(-c4cccc5[nH]ncc45)nc(N4CCOCC4)c3s2)CC1 (10 µM),-0.319,89% (inactive)
c1ccc(CC2=NCCN2)cc1 [tolazoline] (10 µM),0.146,99.5% (inactive)
NC(=S)N/N=C/c1ncccc1N [triapine] (0.833333 µM),0.051,106% (inactive)
CSc1ccc(C(=O)/C=C/c2cc(C)c(OC(C)(C)C(=O)O)c(C)c2)cc1 [elafibranor] (10 µM),0.00446,110% (inactive)
C[C@](N)(Cc1ccc(O)cc1)C(=O)O [metirosine] (10 µM),-0.111,112% (inactive)
CCCc1nn(C)c2c(=O)[nH]c(-c3cc(S(=O)(=O)N4CCN(C)CC4)ccc3OCC)nc12 [sildenafil] (10 µM),0.056,109% (inactive)
O=[N+]([O-])c1cn2c(n1)OC[C@@H](OCc1ccc(-c3ccc(OC(F)(F)F)cc3)nc1)C2 (10 µM),-0.214,110% (inactive)
"Cc1ccc(C)c([C@H](O)CNC(C)C)c1 [benzenemethanol,-2,5-dimethyl-[[(1-methylethyl)amino]methyl]] (10 µM)",0.0583,106% (inactive)
C[C@H](NC(=O)C(C)(C)Oc1ccc(C(F)(F)F)cn1)[C@@H](Cc1ccc(Cl)cc1)c1cccc(C#N)c1 [taranabant] (10 µM),0.1,101% (inactive)
CC(C)Oc1cccc(CC(=O)N2CCC[C@](CC[N+]34CCC(c5ccccc5)(CC3)CC4)(c3ccc(Cl)c(Cl)c3)C2)c1 (10 µM),0.0196,110% (inactive)
COc1ccc(/C=C\c2cc(OC)c(OC)c(OC)c2)cc1O [combretastatin-A-4] (10 µM),0.000765,98.5% (inactive)
O=C(O[C@H]1[C@H](OC(=O)c2cccnc2)[C@@H](OC(=O)c2cccnc2)[C@H](OC(=O)c2cccnc2)[C@@H](OC(=O)c2cccnc2)[C@H]1OC(=O)c1cccnc1)c1cccnc1 [inositol-hexanicotinate] (10 µM),0.0225,109% (inactive)

Structure (SMILES),morphology score [1],SARS-CoV-2 infection rate [2]
CC(=O)O[C@H]1C[C@@H]2CC[C@@H]3[C@H](CC[C@@]4(C)[C@H]3C[C@H](N3CC[N+](C)(C)CC3)[C@@H]4OC(C)=O)[C@@]2(C)C[C@@H]1N1CC[N+](C)(C)CC1 [pipecuronium] (10 µM),0.0487,106% (inactive)
Cc1[nH]c2ccccc2c1CCNCc1ccc(/C=C/C(=O)NO)cc1 [panobinostat] (0.833333 µM),-0.0995,105% (inactive)
CCNC(=O)NS(=O)(=O)c1sc(CC(C)C)cc1-c1ccc(Cn2c(-c3ccccc3)nc(OC)c2C=O)cc1 (10 µM),0.159,97% (inactive)
Cc1n[nH]c2ccc(-c3cncc(OC[C@@H](N)Cc4ccccc4)c3)cc12 (10 µM),0.111,92.5% (inactive)
Fc1ccc(Cl)cc1-c1nc(Nc2ccncc2)c2nccnc2n1 (10 µM),0.0882,101% (inactive)
CCC1(c2ccccc2)C(=O)NCNC1=O [primidone] (10 µM),0.097,102% (inactive)
CC(=O)OCC(=O)[C@@]12OC(C)(C)O[C@@H]1C[C@H]1[C@@H]3C[C@H](F)C4=CC(=O)C=C[C@]4(C)[C@@]3(F)[C@@H](O)C[C@@]12C [fluocinonide] (10 µM),0.184,104% (inactive)
COc1ccc2[nH]c(-c3ccccc3)c(CCNC(C)=O)c2c1 [2-phenylmelatonin] (10 µM),0.062,107% (inactive)
O=C(NCCCN1CCOCC1)c1ccc(Cl)cc1 [eprobemide] (10 µM),-0.0432,108% (inactive)
CN1CCN(c2c(F)cc3c(=O)c(C(=O)O)cn(CCF)c3c2F)CC1 [fleroxacin] (10 µM),-0.043,115% (inactive)
CO[C@@H]1COCC[C@@H]1N[C@@H]1CC[C@@](C(=O)N2CCc3ncc(C(F)(F)F)cc3C2)(C(C)C)C1 (10 µM),-0.21,113% (inactive)
O=c1c(-n2ccnn2)c[nH]n1-c1cc(N2CCOCC2)ncn1 [molidustat] (10 µM),0.0599,98.5% (inactive)
CCC[C@H]1C(=O)N2C(N(C)C)=Nc3ccc(C)cc3N2C1=O [azapropazone] (10 µM),0.165,94% (inactive)
Nc1ccc(C(=O)O)c(O)c1 [aminosalicylate] (10 µM),-0.137,106% (inactive)
CC(C)OC(=O)N1CCC(Oc2ncnc3c2cnn3-c2ccc(S(C)(=O)=O)cc2F)CC1 (10 µM),0.0759,98% (inactive)
CO[C@H]1[C@H](O)[C@@H](O)[C@@H](O)[C@H](O)[C@@H]1O [pinitol] (10 µM),-0.0343,114% (inactive)
O=C(/C=C/c1ccc(O)c(O)c1)O[C@@H]1C[C@](O)(C(=O)O)C[C@@H](O)[C@H]1O [chlorogenic-acid] (10 µM),0.0432,112% (inactive)
CC(C)(C)c1ccc(S(=O)(=O)/C=C/C#N)cc1 (0.833333 µM),0.173,89.5% (inactive)
CC[C@H](C)[C@@H]1NC(=O)[C@H](Cc2ccc(O)cc2)NC(=O)[C@@H](N)CSSC[C@@H](C(=O)N2CCC[C@H]2C(=O)N[C@@H](CC(C)C)C(=O)NCC(N)=O)NC(=O)[C@H](CC(N)=O)NC(=O)[C@H](CCC(N)=O)NC1=O [oxytocin] (10 µM),-0.0591,110% (inactive)
O=C(O)c1ccccc1-c1ccc(C(F)(F)F)cc1 [xenalipin] (10 µM),0.0335,102% (inactive)
COC[C@@H](NC(C)=O)C(=O)NCc1ccccc1 [Lacosamide] (10 µM),-0.1,103% (inactive)
CCOC(=O)[C@H](CCc1ccccc1)N[C@@H](C)C(=O)N1[C@H](C(=O)O)C[C@H]2CCCC[C@@H]21 [trandolapril] (10 µM),0.00679,106% (inactive)
CC(C)(C)c1nc(-c2cccc(NS(=O)(=O)c3c(F)cccc3F)c2F)c(-c2ccnc(N)n2)s1 [dabrafenib] (10 µM),0.245,114% (inactive)
CS(=O)(=O)N1CCc2c(-c3cnc(N)nc3)nc(N3CCOCC3)nc21 (0.833333 µM),0.0917,110% (inactive)
O=C(Nc1cccc2c(=O)cc(-c3nnn[nH]3)oc12)c1ccc(OCCCCc2ccccc2)cc1 [pranlukast] (10 µM),0.0454,111% (inactive)
C=C[C@@H]1C[C@]1(NC(=O)[C@@H]1C[C@@H](Oc2ncc(OC)c3ccc(Cl)cc23)CN1C(=O)[C@@H](NC(=O)OC(C)(C)C)C(C)(C)C)C(=O)NS(=O)(=O)C1CC1 [asunaprevir] (10 µM),0.192,85% (inactive)
CCCCn1ccc(N2CCC(c3ccccc3)CC2)c(Cl)c1=O (10 µM),-0.265,116% (inactive)
